Most compounds without a hit are left out; they make up all but 4.1% or so of the library.
NSD2 HMT inh – NSD2 histone methyltransferase inhibitors, primary screen, biochemical, AlphaScreen, single concentration, set 2. Histone-lysine N-methyltransferase NSD2 (Homo sapiens), O96028. inhibition, % at 12.5 µM. actives 0.54% (n = 310,000). AID 743445, 2014. NSD2 peptide methylation, 120 min; in the data active = inhibition above about 50%
HIV Env fusion – inhibitors of HIV-1 Env-driven cell-cell fusion, primary screen, HeLa-JRFL effector, CEM21 target cells, luciferase | inhibition, % at 12.3 µM | actives 1.1% (n = 360,000);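 active = mean replicate inhibition score of at least 50 and every replicate individually at or above 50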;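 also: 0% = plate neutral controls and 100% = maraviroc near 300 nM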
ALR H2O2 inh – inhibitors of human ALR sulfhydryl oxidase, primary screen, biochemical, H2O2 detection, HRP-luminol luminescence, single point. FAD-linked sulfhydryl oxidase ALR (Homo sapiens), P55789. purified ALR, DTT oxidation. inhibition, % (no concentration beside the values). actives 3.8% (n = 290,000);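 active = mean replicate inhibition above about 79%, with every replicate also reaching it, limit read from the data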
Target sequence (P55789 whole entry, looked up): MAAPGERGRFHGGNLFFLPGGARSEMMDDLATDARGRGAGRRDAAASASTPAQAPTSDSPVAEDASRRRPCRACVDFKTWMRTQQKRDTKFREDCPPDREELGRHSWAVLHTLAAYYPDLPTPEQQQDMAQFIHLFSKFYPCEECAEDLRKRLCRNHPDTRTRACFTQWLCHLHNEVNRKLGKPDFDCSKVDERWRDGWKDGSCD
Casp6 inh – human caspase-6 inhibitors, primary screen, biochemical, VEID-R110 fluorescence, single point, set 2. purified caspase-6, Z-VEID-R110 cleavage fluorescence. actives 0.53% (n = 350,000). AID 686996, 2013. P55212. inhibition, % at 12.5 µM;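 active = mean inhibition across replicates at least about 35%, with every replicate also reaching that limit, limit read from the data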;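 also: 0% = median of neutral control wells and 100% = no fluorescence left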
CFTR F508del cor – F508del CFTR correction, initial screen, CFBE line, single point | CFBE cells, YFP halide quenching; stimulated with forskolin plus potentiator P3; % fluorescence drop versus neutral controls | activity (quench increase), % at 7.58 µM | actives 0.36% (n = 350,000) | AID 720511, 2013;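 active = mean added fluorescence quench of at least 8% versus neutral control, with both replicates also reaching 8%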;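 also: cells transiently co-express mutant CFTR-F508del with the halide-sensitive YFP; corrector assay measuring rescue of mutant channel to the surface after 24 h compound exposure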
PglD inh – C. jejuni PglD acetyltransferase inhibitors, primary screen, biochemical, DTNB colorimetric, single point; inhibition, % at 12.5 µM; actives 0.098% (n = 360,000); purified PglD enzyme, DTNB colorimetric CoA detection; UDP-N-acetylbacillosamine N-acetyltransferase PglD (Campylobacter jejuni); in the data active = inhibition above about 16%, passing the limit was not always enough
Active calls of the source: *; ! = not active in a repeat; [ ] = another dose, or the depositor's remark.

For C[C@@H]1CN([C@H](C)CO)C(=O)c2cc(NS(=O)(=O)c3ccccc3)ccc2O[C@@H](C)CCCCO[C@@H]1CN(C)Cc1ccc(Cl)c(Cl)c1 the results were HIV Env fusion 69.0*![16.7 µM], Casp6 inh 0.8, CFTR F508del cor 2.7 and PglD inh 1.6.
For C[C@H](CO)N1C[C@H](C)[C@H](CN(C)C(=O)Nc2ccccc2)Oc2ccc(NC(=O)Nc3ccccc3)cc2CC1=O the results were HIV Env fusion -8.6[16.7 µM], Casp6 inh 1.1, CFTR F508del cor 3.3 and PglD inh 3.1.
CCCCOc1ccc(CSC(=N)N)cc1Cl was read as NSD2 HMT inh 0.3, HIV Env fusion 2.7, ALR H2O2 inh 98.7*, Casp6 inh 1.1, CFTR F508del cor 4.5 and PglD inh -1.3.
`Cn1c(CNS(=O)(=O)c2ccc(Br)cc2)n[nH]c1=S` gave NSD2 HMT inh 1.5, HIV Env fusion -0.3, ALR H2O2 inh 90.8* and PglD inh 3.2.
Screening CO[C@@H]1CN(C)C(=O)c2ccc(NC(C)=O)cc2OC[C@@H](C)N(C(=O)c2ccncc2)C[C@@H]1C returned CFTR F508del cor 2.1 and PglD inh 2.3.
Screening COc1ccc(NC(=O)N(C)C[C@@H]2Oc3ccc(NC(=O)Nc4ccc(F)cc4)cc3C(=O)N([C@H](C)CO)C[C@H]2C)cc1 returned HIV Env fusion 0.2[16.7 µM], Casp6 inh 0.6, CFTR F508del cor -0.2 and PglD inh -4.6.
For COc1cccc(C(=O)C2CN(c3ccccc3)CC2c2ccc(Cl)cc2)c1 (configuration not stated) the results were NSD2 HMT inh -0.3, ALR H2O2 inh 97.3*, Casp6 inh -2.3, CFTR F508del cor 0.7 and PglD inh -6.7.
CCCCOc1ccc(/C(N)=N/O)cc1 was read as NSD2 HMT inh -3.0, ALR H2O2 inh 99.0*, Casp6 inh 1.9 and PglD inh -8.4.
CC(C)CN1C(=O)/C(=C/c2cccs2)NC1=S was read as NSD2 HMT inh 6.4, HIV Env fusion 10.6, ALR H2O2 inh 99.2*, Casp6 inh 3.1 and PglD inh -0.8.
Cc1ccc(C2C3=C(CCCC3=O)Nc3[nH]c(=S)[nH]c(=O)c32)cc1 (configuration not stated) was read as NSD2 HMT inh 0.6, HIV Env fusion -32.0 and PglD inh 0.0.
Screening O=S(c1ccc2ccccc2c1)c1cnns1 (configuration not stated) returned NSD2 HMT inh 5.3, ALR H2O2 inh 98.7* and PglD inh -8.2.
Screening Cc1ccc(N(C)S(=O)(=O)c2ccc(-c3cnc(C4CC4)o3)cc2)cc1 returned NSD2 HMT inh 1.1, HIV Env fusion -405.9, ALR H2O2 inh 1.5, Casp6 inh 1.7, CFTR F508del cor 8.3* and PglD inh 3.4.
Cc1cc(N2C(=O)C(O)=C(C(=O)c3cc4ccccc4o3)C2c2cccc(Br)c2)no1 (configuration not stated) was read as HIV Env fusion -7.8, ALR H2O2 inh 97.6*, Casp6 inh 29.8, CFTR F508del cor 0.8 and PglD inh 8.4.
Screening N#Cc1nc(Nc2cc(F)cc(F)c2)c2ncn(CC(F)F)c2n1 returned HIV Env fusion -37.3, ALR H2O2 inh -1.5, Casp6 inh -1.8, CFTR F508del cor 0.6 and PglD inh -2.2.
Cc1noc(C)c1S(=O)(=O)N(C)C[C@H]1OCCCC[C@@H](C)Oc2ccc(NC(=O)Nc3ccc4c(c3)OCO4)cc2C(=O)N([C@@H](C)CO)C[C@H]1C was read as HIV Env fusion -4.5[16.7 µM], CFTR F508del cor -1.2 and PglD inh 3.0.
Screening C[C@@H]1CN([C@@H](C)CO)C(=O)c2cc(NS(=O)(=O)c3ccc(F)cc3)ccc2O[C@@H](C)CCCCO[C@@H]1CN(C)C(=O)c1ccccc1 returned HIV Env fusion 27.0[16.7 µM], Casp6 inh -1.3, CFTR F508del cor 1.1 and PglD inh -5.7.
Screening OCCN=C1CCCc2c1[nH]c1ccc(Cl)cc21 returned NSD2 HMT inh 1.1, HIV Env fusion 67.3*, ALR H2O2 inh 17.8, Casp6 inh 2.1 and CFTR F508del cor -0.9.

Bioassay records from PubChem.
